# Experimental data reported in ChEMBL document CHEMBL3988442, “University of Dundee, Small-Polar-MMV Screening Library” (2021).
# Among all 69,000 compounds or so, about 1,000 (1.4%) showed an effect of 50% or more. This is one part of a sample in which strong results are shown more often than they occur.
# Test system: Leishmania donovani
# Experiment: Leishmania intramacrophage assay
# Assay type: functional, organism-based
# Design: scale not given: in the data most compounds retested in dose-response had high values
structure (smiles),measurement,setting,value
CC(C)(C)n1ncc2c1CCCC2NCc1cccc2c1OCCO2 (stereo unspecified),Percent Effect,30 µM,39.91%
COc1c(CC2CC(C(=O)O)=NO2)c(Br)c2c(c1OC)OCO2 (stereo unspecified),Percent Effect,"30.3 µM, […]",9.318%
Cc1noc(CNC(=O)N2CCN(c3nc(C)c(C)s3)CC2)n1,Percent Effect,"30.3 µM, […]",0.7779%
O=C(CN1CCOC(Cn2cccn2)C1)NCc1ccco1 (stereo unspecified),Percent Effect,30 µM,30.39%
OC(CNC1CCOCC1)c1ccc(Cl)c(F)c1 (stereo unspecified),Percent Effect,"30.3 µM, […]",9.683%
CC(=O)N1CCCCC[C@@H]2[C@@H]1[C@H](c1cccc(F)c1)CN2C(=O)C1CC1,Percent Effect,"30.3 µM, […]",16.49%
Cc1nc[nH]c1-c1nccn1CCN1CCOC1=O,Percent Effect,"30.3 µM, […]",3.243%
CC(CC(=O)NCCNS(C)(=O)=O)C1CCCCC1 (stereo unspecified),Percent Effect,"30.3 µM, […]",12.79%
CC(C)COC(C)C(=O)NCCNS(C)(=O)=O (stereo unspecified),Percent Effect,"30.3 µM, […]",50.97%
CC(C)COC(C)C(=O)NCc1ccccc1 (stereo unspecified),Percent Effect,30 µM,13.02%
CC(C)C(=O)NCCNC(=O)C(C)OCC(F)(F)F (stereo unspecified),Percent Effect,"30.3 µM, […]",28.18%
CC(C)COC(C)C(=O)NCCNC(=O)C(C)C (stereo unspecified),Percent Effect,"30.3 µM, […]",43.81%
CCOC(C)C(=O)NCCNS(C)(=O)=O (stereo unspecified),Percent Effect,"30.3 µM, […]",50.09%
CCOCC(O)CN1CCN(C(=O)c2ccc(C)nc2)CC1 (stereo unspecified),Percent Effect,30 µM,29.83%
COc1ccc(Br)cc1CCC(=O)N1CCCC(O)C1 (stereo unspecified),Percent Effect,"30.3 µM, […]",6.225%
N#Cc1cccc(OCCN2CCCC(c3noc(C4CC4)n3)C2)c1 (stereo unspecified),Percent Effect,"30.3 µM, […]",32.43%
COCC1CN(S(=O)(=O)c2cccs2)Cc2ncnn2C1 (stereo unspecified),Percent Effect,"30.3 µM, […]",38.74%
Cc1ccccc1C(=O)Nc1cnn(CCN2CCOCC2)c1,Percent Effect,30 µM,17.38%
CC(C)CS(=O)(=O)Nc1ccc2c(c1)OCC(C)(C)C(=O)N2C,Percent Effect,"30.3 µM, […]",-17.18%
CSc1ccc(CNC(=O)C2CC(=O)N(C(C)(C)C)C2)cc1 (stereo unspecified),Percent Effect,"30.3 µM, […]",55.18%
CN(C)S(=O)(=O)c1ccc(CNC(=O)C2CC(=O)N(C(C)(C)C)C2)cc1 (stereo unspecified),Percent Effect,"30.3 µM, […]",21.08%
CCN1CC(C(=O)NCc2cccc(SC)c2)CC1=O (stereo unspecified),Percent Effect,"30.3 µM, […]",-29.4%
O=c1[nH]c(-c2ccc(F)c(F)c2)nc2c1CCNC2,Percent Effect,"30.3 µM, […]",51.76%
O=c1[nH]c(-c2ccc(Cl)cc2)nc2c1CCNC2,Percent Effect,"30.3 µM, […]",20.84%
O=c1[nH]c(-c2ccc(F)cc2)nc2c1CCNC2,Percent Effect,"30.3 µM, […]",23.84%
Cc1nc(CN2C[C@@H]3CCCO[C@@H]3[C@H](NC(=O)CC3CC3)C2)cs1.O=C(O)C(F)(F)F,Percent Effect,"30.3 µM, […]",13.13%
CC(=O)NCC(=O)N1CCC2(COCc3c(C)nc(N(C)C)nc32)C1 (stereo unspecified),Percent Effect,"30.3 µM, […]",0.3657%
Cc1ccoc1C(=O)N1CC[C@H]2C[C@H](c3nnc(C4CC4)o3)O[C@@H]2C1,Percent Effect,"30.3 µM, […]",7.701%
Cc1cc(C(=O)Cn2cnnc2[S+](C)[O-])cc(C)c1F (stereo unspecified),Percent Effect,"30.3 µM, […]",9.03%
CCCc1nn(C2CCN(C3CC3)C2=O)c(=O)o1 (stereo unspecified),Percent Effect,"30.3 µM, […]",-13.56%
CCCc1nn(C2CCCN(C(C)C)C2=O)c(=O)o1 (stereo unspecified),Percent Effect,"30.3 µM, […]",-18.62%
CCCc1nn(C2CCN(C(C)C)C2=O)c(=O)o1 (stereo unspecified),Percent Effect,"30.3 µM, […]",51.41%
CN1C(=O)C2(CCN(C(=O)c3ccccc3)CC2)c2cc(F)ccc21.Cl,Percent Effect,"30.3 µM, […]",50.2%
CC(=O)N1CCC2(CC1)C(=O)N(C)c1ccc(F)cc12,Percent Effect,"30.3 µM, […]",29.57%
CC(Oc1ccc(F)c(F)c1)C(=O)N(CC(N)=O)C1CCCC1 (stereo unspecified),Percent Effect,"30.3 µM, […]",-10.08%
CCc1nccn1C1CCCN(C(=O)c2cc3nc(C)ccc3o2)C1 (stereo unspecified),Percent Effect,"30 µM, 30.03 µM",3.953%
Cc1nn(C)c2cn(C(C)C(=O)NCc3ccccn3)nc12 (stereo unspecified),Percent Effect,"30.3 µM, […]",50.14%
Cc1nn(C)c2cn(C(C)C(=O)NCc3ccncc3)nc12 (stereo unspecified),Percent Effect,"30.3 µM, […]",59.59%
CCc1nc(NCc2ccccn2)c2c(n1)c(C)nn2C,Percent Effect,"30.3 µM, […]",-38.07%
COc1ccccc1CNC(=O)C(C)N1CC(n2cc(C)cn2)C1 (stereo unspecified),Percent Effect,"30.3 µM, […]",25.52%
Cc1nn(C)c2cn(C(C)C(=O)NCc3ccc(F)cc3)nc12 (stereo unspecified),Percent Effect,"30.3 µM, […]",25.73%
COc1ccccc1CNC(=O)Cn1ncc2c1c(C)nn2C,Percent Effect,"30 µM, 30.03 µM",13.53%
Cc1nc(NCc2ccccn2)c2c(n1)c(C)nn2C,Percent Effect,"30.3 µM, […]",42.28%
CCn1nccc1CNC(=O)C(C)n1cc2c(n1)c(C)nn2C (stereo unspecified),Percent Effect,"30 µM, 30.03 µM",-8.273%
COc1ccccc1CNC(=O)C(C)n1cc2c(n1)c(C)nn2C (stereo unspecified),Percent Effect,"30.3 µM, […]",52.43%
Cc1nn(C)c2c(NCc3ccccn3)ncnc12,Percent Effect,"30.3 µM, […]",50.68%
Cc1nn(C)c2cn(C(C)C(=O)NCc3cccnc3)nc12 (stereo unspecified),Percent Effect,"30 µM, 30.03 µM",8.191%
Cc1nn(C)c2cn(C(C)C(=O)NCc3cccc(F)c3)nc12 (stereo unspecified),Percent Effect,"30.3 µM, […]",-38.24%
Cc1nc(NCc2ccc(F)cc2)cc(C(=O)N2CCOCC2)n1,Percent Effect,"30.3 µM, […]",32.39%
Cc1ccc(CN2CCCC3(CCCCN3S(C)(=O)=O)C2)s1.O=C(O)C(F)(F)F (stereo unspecified),Percent Effect,"30.3 µM, […]",8.751%
Cn1cnnc1C1CCCN(C(=O)NCCCn2cccn2)C1 (stereo unspecified),Percent Effect,30 µM,24.48%
Cn1cnnc1SCc1cc2c(cc1Br)OCO2,Percent Effect,"30.3 µM, […]",-1.981%
CN(C(=O)c1cccc(OCC(F)F)n1)c1ccc2c(c1)CCO2,Percent Effect,"30.3 µM, […]",24.43%
O=C(C1SCCc2sccc21)N1CCN(CCO)CC1 (stereo unspecified),Percent Effect,"30 µM, 30.03 µM",-7.988%
Cc1cc(N(C)C)nc(C2(C)CCCN2C(=O)c2ccn(C)n2)n1 (stereo unspecified),Percent Effect,"30.3 µM, […]",1.341%
COc1ccc(OCCN(C)S(=O)(=O)N2CCOCC2)cc1,Percent Effect,"30.3 µM, […]",11%
CC(C)NC(=O)c1ccc2nnc(C3CN(C)CCN3C)n2c1.O=C(O)C(F)(F)F.O=C(O)C(F)(F)F (stereo unspecified),Percent Effect,"30.3 µM, […]",-3.873%
COc1c(CNCc2ccc(Cn3ccnc3)cc2)c(C)nn1C,Percent Effect,30 µM,38.9%
COc1c(CNCc2ccc(C(=O)N(C)C(C)C)cc2)c(C)nn1C,Percent Effect,30 µM,21.5%
COc1c(CNCc2ccccc2Cn2ccnc2)c(C)nn1C,Percent Effect,30 µM,42.31%
COc1c(CNCc2cccc(CN(C)C)c2)c(C)nn1C.Cl,Percent Effect,"30 µM, 30.03 µM",41.69%
COc1c(CNCc2ccc(C(=O)N(C)C)cc2)c(C)nn1C.Cl,Percent Effect,"30 µM, 30.03 µM",56.22%
COc1c(CNCc2cccc(Cn3ccnc3)c2)c(C)nn1C,Percent Effect,"30 µM, 30.03 µM",57.06%
COc1c(CNCc2cccc(Cn3cccn3)c2)c(C)nn1C,Percent Effect,30 µM,41.23%
COc1c(CNCc2cccc(C(=O)N(C)C)c2)c(C)nn1C,Percent Effect,30 µM,37.17%
COc1c(CNCc2cccc(Cn3ccnc3C)c2)c(C)nn1C.Cl,Percent Effect,30 µM,52.6%
O=C(CN1CCCC(c2ccc(C(=O)O)cc2)C1)NC1CC1 (stereo unspecified),Percent Effect,"30 µM, 30.03 µM",23.13%
Cc1ccc2cc(C(=O)N3CCCC3Cn3cccn3)[nH]c2c1 (stereo unspecified),Percent Effect,"30.3 µM, […]",22.94%
Cc1cnn(CCNCc2ccc(OCc3cccnc3)cc2)c1,Percent Effect,30 µM,27.42%
CN(C)C(=O)N1CCOCC2(CCN(c3ccccn3)C2)C1.O=C(O)C(F)(F)F (stereo unspecified),Percent Effect,"30 µM, 30.03 µM",18.14%
O=S1(=O)c2ccccc2C(O)CN1CCO (stereo unspecified),Percent Effect,"30.3 µM, […]",5.205%
CCN(CC)c1ccc2ccc(C(=O)N3CCCCO3)cn12.O=C(O)C(F)(F)F,Percent Effect,"30.3 µM, […]",27.79%
CCN(CC)c1ccc2ccc(C(=O)O)cn12,Percent Effect,"30.3 µM, […]",18.9%
Cc1nc(-c2ccc(S(=O)(=O)N3CCOCC3)cc2)co1,Percent Effect,"30.3 µM, […]",23.37%
Cc1nn(C)cc1CN1C[C@@H]2CC[C@H](C1)N(Cc1c(C)noc1C)C2=O,Percent Effect,"30.3 µM, […]",16.01%
CCN1CCC(c2nc3ccc(NC(C)C)cn3n2)CC1.O=C(O)C(F)(F)F,Percent Effect,"30 µM, 30.03 µM",14.23%
CCCN1CCC(c2nc3ccc(-c4ccccc4)cn3n2)CC1.O=C(O)C(F)(F)F,Percent Effect,"30.3 µM, […]",22.28%
CC(=O)N1CCC(c2nc3ccc(NC4CCC4)cn3n2)CC1.O=C(O)C(F)(F)F,Percent Effect,"30.3 µM, […]",40.49%
CCCN1CCC(c2nc3ccc(-c4ccncc4)cn3n2)CC1.O=C(O)C(F)(F)F.O=C(O)C(F)(F)F,Percent Effect,"30.3 µM, […]",22.97%
CCCN1CCC(c2nc3ccc(-c4cccc(F)c4)cn3n2)CC1.O=C(O)C(F)(F)F,Percent Effect,"30.3 µM, […]",49.02%
CCCN1CCC(c2nc3ccc(-c4cccc(OC)c4)cn3n2)CC1.O=C(O)C(F)(F)F,Percent Effect,"30.3 µM, […]",66.14%
CCN1CCC(c2nc3ccc(NC4CCC4)cn3n2)CC1.O=C(O)C(F)(F)F,Percent Effect,"30.3 µM, […]",53.52%
CN1CCC(c2nc3ccc(-c4ccccc4)cn3n2)CC1.O=C(O)C(F)(F)F,Percent Effect,"30.3 µM, […]",26.64%
CN1CCC(c2nc3ccc(-c4cccc(F)c4)cn3n2)CC1.O=C(O)C(F)(F)F,Percent Effect,"30.3 µM, […]",56.26%
Cc1cnn(CC2CN(CC(=O)N3CCc4ccccc43)CCO2)c1 (stereo unspecified),Percent Effect,"30 µM, 30.03 µM",26.31%
CCCN(C(=O)c1cnns1)C1CCCN(Cc2ccccc2)C1 (stereo unspecified),Percent Effect,"30.3 µM, […]",15.37%
CCn1c(C)cc(C(=O)NCc2cccc(S(=O)(=O)NC)c2)c1C,Percent Effect,"30.3 µM, […]",-2.214%
C[C@@H]1CN(CCC(=O)N(C)Cc2ccccc2)CC[C@@]1(O)C1CCC1,Percent Effect,"30.3 µM, […]",-42.91%
C[C@@H]1CN(CCC(=O)N(C)Cc2ccccc2)C[C@@]1(O)C1CCC1,Percent Effect,"30.3 µM, […]",54.72%
CN(Cc1ccccc1)C(=O)CCN1CCC2(CC1)[C@H](O)C[C@@H]2O,Percent Effect,"30.3 µM, […]",16.81%
CC(C)Nc1cccc(CC2CCN(C)C2)n1.O=CO (stereo unspecified),Percent Effect,"30.3 µM, […]",8.612%
Cc1noc(C)c1CC(=O)NCC(C(C)C)N1CCOCC1 (stereo unspecified),Percent Effect,"30.3 µM, […]",13.16%
CS(=O)(=O)N1C[C@@H]2CC[C@H](C1)N(C(=O)CCc1ccsc1)C2,Percent Effect,"30.3 µM, […]",42.41%
CC(C)C1SCC(=O)Nc2c1cnn2-c1ccc(F)cc1 (stereo unspecified),Percent Effect,"30.3 µM, […]",-10.63%
CC(C)C1SCC(=O)Nc2c1cnn2-c1ccc(Cl)cc1 (stereo unspecified),Percent Effect,"30.3 µM, […]",63.84%
COc1ccc(-n2ncc3c2NC(=O)CSC3C(C)C)cc1 (stereo unspecified),Percent Effect,"30.3 µM, […]",23.81%
Cc1cc(C)c(CNC(=O)N2CCCN(C(=O)C(C)C)CC2)c(C)c1,Percent Effect,"30.3 µM, […]",-55.36%
COc1cc(NC2CCS(=O)(=O)C2)ncn1 (stereo unspecified),Percent Effect,"30.3 µM, […]",-35.33%
O=C(NCC1CCC1)c1cccc(CN2CCS(=O)(=O)CC2)c1,Percent Effect,"30.3 µM, […]",14.97%
CC(C)(C)NC(=O)c1cccc(CN2CCS(=O)(=O)CC2)c1,Percent Effect,"30.3 µM, […]",61.43%
Cc1nn(C)c(C)c1NC(=O)c1cccc(CN2CCS(=O)(=O)CC2)c1,Percent Effect,"30.3 µM, […]",17.24%
